Among the test systems are SK-MEL-2 melanoma; SN12C renal; UO-31 renal; TK-10 renal; ACHN renal; A498 renal; CCRF-CEM leukemia; MOLT-4 leukemia; EKVX NSCLC; CAKI-1 renal.
Holding throughout (assay): NCI-60 one-dose screen, 48 h (100 = growth as untreated, 0 = no growth, -100 = all killed)
Conditions in all cases: 10 µM unless noted

Compounds without any hit were thinned out: in the full panel of roughly 83,000, 20% have a hit.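 Note: values are percent growth. 100 is the growth of untreated cells, values between 100 and 0 indicate rising inhibition; between -100 and 0 indicates cell death.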 Unmarked numbers belong to inactive results. The source made the active and inactive calls. Rule for the calls: active = growth percent below 10; inactive = the rest.

Turning to `COc1cc2ccc(C(C)=O)cc2cc1OC`, the growth with SK-MEL-2 melanoma was 108%; with SN12C renal it was 95.1%; with UO-31 renal it was 72.4%; with TK-10 renal, 138%; in the assay with ACHN renal, 91.9%; with A498 renal, 65%. Also, the results for the growth in the assay with CCRF-CEM leukemia and with MOLT-4 leukemia were 118% and 127%, respectively.

With `CCOC(=O)C(CCCCC(NC(C)=O)(C(=O)OCC)C(=O)OCC)(NC(C)=O)C(=O)OCC`, the growth is 95.9% in the assay on SK-MEL-2 melanoma; 101% in the assay on SN12C renal; 87.3% in the assay on UO-31 renal; 97.9% in the assay with TK-10 renal; 104% in the assay on ACHN renal; 115% in the assay with A498 renal. Also, the growth with MOLT-4 leukemia is 109%.

Regarding `NNc1ccc(S(N)(=O)=O)cc1`, the growth is 103% in the assay on EKVX NSCLC; 91.6% with UO-31 renal; 105% in the assay with ACHN renal; 97.8% in the assay on CAKI-1 renal; 9.37% (active) in the assay on CCRF-CEM leukemia; 102% in the assay on MOLT-4 leukemia.

For `COc1ccc(-n2nc(C(=O)Nc3ccc(F)cc3)nc2-c2cc(OC)c(OC)c(OC)c2)cc1`, the growth with SK-MEL-2 melanoma was 102%; in the assay on SN12C renal, 92.4%; with UO-31 renal it was 51.6%; with TK-10 renal, 112%; with ACHN renal it was 89.8%; in the assay with A498 renal, 66.6%. Also, the values for the growth in the assay with CCRF-CEM leukemia and in the assay with MOLT-4 leukemia were 83.2% and 69.9%, respectively.

Turning to `O=C1c2cccc3cccc(c23)C(=O)N1CCCCCCCCCCN1C(=O)c2cccc3cccc(c23)C1=O`, the growth is 93.6% in the assay with SK-MEL-2 melanoma; 100% with SN12C renal; 99.4% in the assay on UO-31 renal; 121% in the assay with TK-10 renal; 96.2% in the assay with ACHN renal; 98% in the assay with CAKI-1 renal. Moreover, the results for the growth in the assay with A498 renal and in the assay on MOLT-4 leukemia were 105% and 107%, respectively.

For the compound `COc1cc(OC)c(C(=O)/C=C/c2cccc(OC(C)=O)c2)cc1CC=C(C)C`, the growth in the assay with EKVX NSCLC was 107%; in the assay with SN12C renal, 62.1%; in the assay on TK-10 renal, 162%; in the assay on ACHN renal it was 74.9%; in the assay with CAKI-1 renal it was 241%; with A498 renal it was 120%. The growth with CCRF-CEM leukemia was 9.5% (active); with MOLT-4 leukemia, 32%.

With `COc1cc(CN2CCC(N3CCCC3=O)c3ccccc32)cc(OC)c1OC` (stereo not drawn), the growth with SK-MEL-2 melanoma was 89.8%; in the assay on SN12C renal, 79.7%; with UO-31 renal it was 56%; with TK-10 renal, 86.3%; in the assay on ACHN renal it was 91.3%; in the assay with CAKI-1 renal, 70.7%. The results for the growth in the assay with A498 renal and in the assay with MOLT-4 leukemia were 63.6% and 72.4%, respectively.

Consider `CCCCCCCCCCCCCC`, for which the growth in the assay with EKVX NSCLC is 95.2%; in the assay on UO-31 renal, 98.6%; in the assay on ACHN renal it was 111%; with CAKI-1 renal, 98.9%; in the assay on CCRF-CEM leukemia, 90.4%; in the assay on MOLT-4 leukemia it was 111%.

On to `N#Cc1ccc(-c2ccc(-c3cccs3)o2)cc1F`, for which the growth with SK-MEL-2 melanoma is 70.8%; in the assay on SN12C renal, 89.1%; in the assay with UO-31 renal, 73.7%; in the assay with TK-10 renal, 89.9%; with ACHN renal, 64%; in the assay with CAKI-1 renal, 78.1%. Moreover, the growth was 95.9% in the assay on A498 renal and 66.3% with MOLT-4 leukemia.

Take `ClC1=NC(Cl)C(Cl)=N/C1=N\c1ncn[nH]1` (stereo not drawn): the growth was -5.62% (active) in the assay on SK-MEL-2 melanoma; 26.3% with SN12C renal; -81.7% (active) in the assay on UO-31 renal; -75.9% (active) with TK-10 renal; -92.4% (active) with ACHN renal; -75.9% (active) in the assay on CAKI-1 renal. Further, the values for the growth in the assay on A498 renal and with MOLT-4 leukemia were 121% and -52.2% (active), respectively.

In the case of `O=C1OC(/C=C/c2ccccc2)=NC/1=C/c1ccccc1[N+](=O)[O-]`, the growth with SK-MEL-2 melanoma is 94.7%; with SN12C renal, 104%; in the assay with UO-31 renal, 66.5%; in the assay on TK-10 renal it was 115%; in the assay with ACHN renal, 91.8%; with CAKI-1 renal it was 88.7%. Also, the growth in the assay on A498 renal was 121%; in the assay with MOLT-4 leukemia it was 91.1%.

`CCS(=O)(=O)Nc1cccc(Nc2c3cccc(C)c3nc3c(C)cccc23)c1OC`: the growth in the assay with SK-MEL-2 melanoma was 51.4%; in the assay with SN12C renal it was 12.5%; in the assay with UO-31 renal it was 10.7%; with TK-10 renal, 29.2%; in the assay with ACHN renal, -1.64% (active); with CAKI-1 renal it was 10.7%. Also, the growth is -1.15% (active) in the assay with A498 renal and -12.8% (active) in the assay on MOLT-4 leukemia.

Consider `Cc1ccc(NC(=O)c2cc(NCc3cc(O)ccc3O)ccc2O)cc1`, for which the growth with SK-MEL-2 melanoma was 82.8%; with SN12C renal, 86.1%; in the assay on UO-31 renal, 58%; with TK-10 renal, 102%; in the assay with ACHN renal it was 100%; with CAKI-1 renal it was 107%. Besides, the growth was 26.4% in the assay with CCRF-CEM leukemia and 69.7% in the assay on MOLT-4 leukemia.

In the case of `Cc1nn(-c2ccccc2)c2nc3c(nc12)C1=NCCN1C(c1ccc(Cl)cc1)N3` (stereo not drawn), the growth was 79.5% in the assay on SK-MEL-2 melanoma; 89.5% with SN12C renal; 59.2% with UO-31 renal; 94.4% in the assay on TK-10 renal; 87.3% in the assay with ACHN renal; 85.6% with A498 renal. The growth with MOLT-4 leukemia is 47.3%.

Turning to `CCN(C(=O)CCl)C(C)(C)C(SSSC(c1ccc(Cl)cc1)C(C)(C)N(CC)C(=O)CCl)c1ccc(Cl)cc1` (stereo not drawn), the growth is 78.5% in the assay on SK-MEL-2 melanoma; 88.3% in the assay with SN12C renal; 66.9% in the assay with UO-31 renal; 101% with TK-10 renal; 78.2% in the assay with ACHN renal; 29.1% with CAKI-1 renal. The growth in the assay on A498 renal is 98.8%; in the assay with MOLT-4 leukemia, 36.9%.

Regarding `COc1ccc(-c2ccc(-c3ccc(C(=N)N)s3)s2)cc1`, the growth with SK-MEL-2 melanoma was -78.4% (active); with SN12C renal, -51.8% (active); in the assay with UO-31 renal it was -71.4% (active); in the assay on TK-10 renal, -90.7% (active); in the assay with ACHN renal, -92.8% (active); with CAKI-1 renal, -82.8% (active). Besides, the growth was -73.9% (active) in the assay with A498 renal and -56.2% (active) with MOLT-4 leukemia.

For `COc1cc2c(cc1OC)-c1cc(OC)c(OC)cc1C(CN(C)C)C2` (stereo not drawn), the growth with SK-MEL-2 melanoma was 29% [100 µM]; with SN12C renal, 43.7% [100 µM]; with UO-31 renal, 68.1% [100 µM]; in the assay with TK-10 renal it was 65.7% [100 µM]; in the assay on ACHN renal it was 44.6% [100 µM]; with CAKI-1 renal, 11.6% [100 µM]. The growth is 52.6% [100 µM] in the assay with A498 renal and 103% [100 µM] in the assay with MOLT-4 leukemia.

Consider `O=C(CC(=O)c1ccccc1F)Nc1ccc([N+](=O)[O-])cc1`, for which the growth in the assay with SK-MEL-2 melanoma was 84%; in the assay with SN12C renal, 85.3%; with UO-31 renal it was 89.3%; in the assay with TK-10 renal it was 91.7%; in the assay on ACHN renal, 100%; in the assay with CAKI-1 renal, 106%. Further, the growth with A498 renal is 109%; in the assay on MOLT-4 leukemia it was 93.3%.

Source of the values: PubChem BioAssay (NCI).
